Data from PubChem BioAssay (Tox21).
Records with an inconclusive call do not appear. Active and inactive are the calls of the source. Unless noted, calls follow the shape of the dose curve; as a rule, active = well fitted curve in the direction sought with a large enough effect in the repeat runs; inconclusive = weak or mixed curves; inactive = no such curve, though single readings can be large; an effect the other way counts as inactive or inconclusive.

Columns and labels:
[1] = target: Retinoic acid receptor RXR-alpha (Homo sapiens) (UniProt P19793); test: qHTS assay to identify small molecule agonists of the RXR signaling pathway (AID 1159527; calls by dose curve; also: nearly all actives have a fitted effect of over 35% in size)
Sequence of Retinoic acid receptor RXR-alpha (Homo sapiens) (P19793 whole entry, looked up): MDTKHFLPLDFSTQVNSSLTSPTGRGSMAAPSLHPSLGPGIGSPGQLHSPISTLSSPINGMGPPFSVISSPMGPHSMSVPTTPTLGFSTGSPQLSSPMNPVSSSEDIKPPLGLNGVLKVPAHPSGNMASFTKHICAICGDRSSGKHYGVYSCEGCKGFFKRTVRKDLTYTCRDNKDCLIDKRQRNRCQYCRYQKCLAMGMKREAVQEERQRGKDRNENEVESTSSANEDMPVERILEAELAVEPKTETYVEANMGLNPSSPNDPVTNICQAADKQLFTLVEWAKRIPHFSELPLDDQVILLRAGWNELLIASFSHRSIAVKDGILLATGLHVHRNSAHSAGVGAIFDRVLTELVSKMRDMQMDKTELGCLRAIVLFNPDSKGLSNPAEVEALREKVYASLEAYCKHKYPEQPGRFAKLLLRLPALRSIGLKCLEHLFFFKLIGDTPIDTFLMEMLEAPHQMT
Summary of the method: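 Agonist mode; 9-cis retinoic acid positive control. HEK 293T UAS-bla reporter cells, 2% charcoal-stripped FBS, 16 hr compound exposure at 37 C/5% CO2. LiveBLAzer B/G FRET substrate 2 hr RT; ex 405, em 460/530 nm.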

[2] = qHTS assay to identify small molecule agonists of the RXR signaling pathway - cell viability counter screen (AID 1159529); also: series mostly up to about 77 µM; nearly all actives have a fitted effect of over 50% in size
Summary of the method: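 Luminescence from CellTiter-Glo (30 min, RT) measured viability in the same wells as the beta-lactamase reporter readout. Cells: GeneBLAzer RXR-alpha HEK 293T, 2% charcoal-stripped FBS. Compound exposure 16 hr, 37 C.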

[3] = qHTS assay to identify small molecule antagonists of the retinoid acid receptor (RAR) signaling pathway - cell viability counter screen (AID 1159551); also: nearly all actives have a fitted effect of over 35% in size
Summary of the method: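 Measured by luminescent ATP detection, viability reflects C3RL4 cells treated 6 h at 37 C with test chemicals in the presence of 1 uM (final) retinol.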

[4] = qHTS assay to identify small molecule antagonists of the estrogen related receptor (ERR) signaling pathway - cell viability counter screen (AID 1224818); also: series mostly up to about 46 µM
Summary of the method: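 Compounds dissolved in DMSO were applied to ERR cells seeded at 2,000 per well 6 h earlier. Cell viability followed 17.5 h later via 30-min CellTiter-Fluor fluorescence.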

[5] = qHTS assay to identify small molecule antagonists of the estrogen related receptor signaling pathway with the pleiotropic PPARgamma coactivator (PGC) cell viability counter screen (AID 1224822; also: series mostly up to about 46 µM)
Summary of the method: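 Counter screen for cell viability: PGC/ERR cells, 6 h pre-incubation after plating, 17.5 h compound exposure at 37 C, fluorescence from CellTiter-Fluor after 30 min.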

[6] = target: Luciferin 4-monooxygenase (Photinus pyralis) (UniProt P08659); test: qHTS assay to identify small molecule inhibitors of firefly luciferase (AID 1224835); also: series mostly up to about 120 µM; nearly all actives have a fitted effect of over 25% in size
Sequence of Luciferin 4-monooxygenase (Photinus pyralis) (P08659 whole entry, looked up): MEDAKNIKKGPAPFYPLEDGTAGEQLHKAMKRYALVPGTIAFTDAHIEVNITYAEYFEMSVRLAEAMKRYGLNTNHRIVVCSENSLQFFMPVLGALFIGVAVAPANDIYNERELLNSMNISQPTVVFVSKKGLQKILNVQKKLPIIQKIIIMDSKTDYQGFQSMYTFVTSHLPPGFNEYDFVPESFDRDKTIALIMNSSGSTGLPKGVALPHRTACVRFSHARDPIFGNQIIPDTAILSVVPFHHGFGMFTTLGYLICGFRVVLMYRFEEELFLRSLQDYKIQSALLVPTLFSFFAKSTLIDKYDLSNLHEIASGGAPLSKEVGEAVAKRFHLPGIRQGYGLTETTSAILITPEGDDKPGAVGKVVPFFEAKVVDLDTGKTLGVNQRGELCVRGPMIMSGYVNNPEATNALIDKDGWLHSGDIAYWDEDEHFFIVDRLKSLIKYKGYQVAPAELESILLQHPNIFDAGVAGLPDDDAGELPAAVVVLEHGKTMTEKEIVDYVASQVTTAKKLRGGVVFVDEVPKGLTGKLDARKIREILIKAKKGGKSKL
Summary of the method: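 Biochemical qHTS: compounds run as interplate titrations against purified firefly enzyme, with D-luciferin and ATP each at its KM concentration. Light output recorded by CCD imaging.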

[7] = qHTS assay to identify small molecule agonists of the constitutive androstane receptor (CAR) signaling pathway - cell viability counter screen (AID 1224836); also: series mostly up to about 92 µM; nearly all actives have a fitted effect of over 45% in size
Summary of the method: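 Viability read-out: CellTiter-Fluor fluorescence after 23 h compound exposure at 37 C/5% CO2 in double-stable HepG2-CYP2B6-hCAR cells, with PK11195 present at 0.75 uM final; compounds tested in 15-point titration.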

[8] = qHTS assay to identify small molecule antagonists of the constitutive androstane receptor (CAR) signaling pathway - cell viability counter screen (AID 1224837); also: series mostly up to about 92 µM; nearly all actives have a fitted effect of over 45% in size
Summary of the method: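 To flag cytotoxic false antagonists, HepG2 hCAR/CYP2B6-2.2kb cells were treated 23 hr with 15-concentration compound series and 50 nM CITCO at 37 C/5% CO2; CellTiter-Fluor fluorescence was the measured end point.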

[9] = target: Nuclear receptor subfamily 1 group I member 3 (Homo sapiens) (UniProt Q14994); test: qHTS assay to identify small molecule antagonists of the constitutive androstane receptor (CAR) signaling pathway (AID 1224838);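 also: HepG2 cells stably expressing hCAR with CYP2B6 luciferase reporter stimulated by CITCO; nearly all actives have a fitted effect of over 40% in size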
Sequence of Nuclear receptor subfamily 1 group I member 3 (Homo sapiens) (Q14994 whole entry, looked up): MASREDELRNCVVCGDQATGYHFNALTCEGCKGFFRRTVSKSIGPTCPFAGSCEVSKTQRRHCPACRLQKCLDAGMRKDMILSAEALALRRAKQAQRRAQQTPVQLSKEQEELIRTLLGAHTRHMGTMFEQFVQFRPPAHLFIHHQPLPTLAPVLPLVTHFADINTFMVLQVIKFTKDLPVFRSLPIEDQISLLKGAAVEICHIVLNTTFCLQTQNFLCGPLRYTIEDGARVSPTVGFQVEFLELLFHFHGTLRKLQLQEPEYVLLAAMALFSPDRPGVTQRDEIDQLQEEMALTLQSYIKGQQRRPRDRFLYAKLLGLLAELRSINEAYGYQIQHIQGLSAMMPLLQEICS
Summary of the method: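 Human hepatoma HepG2 cells expressing hCAR and a CYP2B6 promoter (2.2 kb) luciferase construct; compound titration (15 points) with 50 nM CITCO final, 24 h at 37 C/5% CO2; luminescence via ONE-Glo after 30 min at room temperature.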

[10] = target: Nuclear receptor subfamily 1 group I member 3 (Homo sapiens) (UniProt Q14994); test: qHTS assay to identify small molecule agonists of the constitutive androstane receptor (CAR) signaling pathway (AID 1224839);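 also: HepG2 cells stably carrying human CAR and a CYP2B6 luciferase reporter; series mostly up to about 92 µM; nearly all actives have a fitted effect of over 15% in size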
Summary of the method: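 Luminescence read-out (ONE-Glo, 30 min, room temperature) from double-stable HepG2-CYP2B6-hCAR cells exposed 24 h to 15-point compound series in presence of 0.75 uM PK11195 final.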

[11] = qHTS assay to identify small molecule antagonists of the estrogen related receptor signaling pathway with the pleiotropic PPARgamma coactivator (PGC) from Tox21 10K library - cell viability counter screen (AID 1224840; active = well fitted cell-killing curve with a large enough effect in the repeat runs, not every such curve was filed as active; also: nearly all actives have a fitted effect of over 40% in size)
Summary of the method: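 Seeded PGC/ERR cells (2,000/well, 6 h, 37 C/5% CO2) get compound by pin tool; 17.5 h incubation at 37 C; CellTiter-Fluor added, 30 min, fluorescence measured.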

[12] = qHTS assay to identify small molecule antagonists of the estrogen related receptor (ERR) signaling pathway (AID 1224819;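 also: luminescence from an ERR-driven luciferase reporter measured with One-Glo reagent; series mostly up to about 46 µM; nearly all actives have a fitted effect of over 50% in size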)
Summary of the method: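 Compounds dissolved in DMSO were pin-transferred onto ERR cells that had been plated 6 h earlier, and cells were then incubated 18 h at 37 C; signal was luciferase luminescence via One-Glo.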

[13] = qHTS assay to identify small molecule agonists of the estrogen related receptor (ERR) signaling pathway (AID 1224820)
Summary of the method: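 Following a 6 h settling period, 2,000 ERR cells per well receive DMSO-dissolved compounds by pin tool and incubate 18 h at 37 C; agonist activity is scored from One-Glo luminescence read 30 min post-addition.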

[14] = tested on: estrogen-related receptor alpha (ERRalpha) with PGC-1alpha coactivator, human; test: qHTS assay to identify small molecule antagonists of the estrogen related receptor signaling pathway with the pleiotropic PPARgamma coactivator (PGC) (AID 1224821; calls by dose curve;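 also: series mostly up to about 46 µM; lower luminescence signal means antagonism of PGC/ERR signalling; nearly all actives have a fitted effect of over 50% in size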)
Summary of the method: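 Screening used NTP's PGC/ERR cells, dosed via pin tool with compound in DMSO alongside positive and negative controls. After 18 h at 37 C, One-Glo reagent sat 30 min at room temperature before luminescence detection.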

[15] = qHTS assay to identify small molecule agonists of the estrogen related receptor signaling pathway with the pleiotropic PPARgamma coactivator (PGC) (AID 1224823)
Summary of the method: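 In this quantitative high-throughput screen, an 18 h, 37 C treatment of PGC/ERR cells with compounds in DMSO preceded a One-Glo luminescence read taken after 30 min at room temperature.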

[16] = qHTS assay to identify small molecule antagonists of the estrogen related receptor (ERR) signaling pathway from Tox21 library - cell viability counter screen (AID 1224834); also: nearly all actives have a fitted effect of over 30% in size
Summary of the method: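 Seeded ERR cells were rested 6 h at 37 C/5% CO2 before compounds, positive and negative controls or DMSO were added. Incubation continued for 17.5 h, and viability was then quantified by CellTiter-Fluor fluorescence.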

[17] = qHTS assay to identify small molecule agonists of the estrogen related receptor signaling pathway with the pleiotropic PPARgamma coactivator (PGC) from Tox21 10K library (AID 1224842); also: nearly all actives have a fitted effect of over 15% in size
Summary of the method: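 PGC/ERR reporter cell line, 2,000 cells per well, incubated 6 h at 37 C before 23 nL compound in DMSO was added. After 18 h at 37 C, One-Glo luminescence read following 30 min at room temperature.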

[18] = qHTS assay to identify small molecule antagonists of the estrogen related receptor signaling pathway with the pleiotropic PPARgamma coactivator (PGC) from Tox21 10K library (AID 1224841; call rule not given here; also: series mostly up to about 92 µM; actives are mostly falling curves and most rising ones were filed inactive; nearly all actives have a fitted effect of over 50% in size)
Summary of the method: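 Test chemicals dissolved in DMSO were applied to pre-incubated (6 h) PGC/ERR cells at 2,000 cells/well for an 18 h, 37 C treatment; reporter luminescence was then read using One-Glo.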
% is scaled to controls: 0 for no effect and ±100 for the full control effect.

N[C@@H](COP(=O)(O)O)C(=O)O
inactive: activation [1] 7.83% [at 15.8 µM] | activity change, negative = cytotoxicity [2] 11.4% [at 15.8 µM] | activity change, negative = cytotoxicity [3] -0.284% [at 19 µM] | outcome [4] | outcome [5] | activity change, negative = inhibition [6] 0.319% [at 23.6 µM] | viability change, negative = cytotoxic [7] 0.478% [at 19 µM] | activity change, negative = cytotoxicity [8] 10.4% [at 19 µM] | activity, negative = inhibition [9] 2.8% [at 19 µM] | activation [10] -2.56% [at 19 µM] | viability change, negative = cytotoxic [11] 2.06% [at 19 µM]

NC(CO)C(=O)NNCc1ccc(O)c(O)c1O (stereo not given)
inactive: Potency [1] | outcome [2] | outcome [3] | outcome [4] | outcome [12] | outcome [13] | outcome [14] | outcome [5] | outcome [15] | Potency [16] | Potency [6] | Potency [7] | Potency [8] | outcome [11] | outcome [17]

O=C(NCCN1CCOCC1)c1ccc(Cl)cc1
inactive: Potency [1] | outcome [2] | outcome [3] | outcome [4] | outcome [12] | outcome [14] | outcome [5] | outcome [15] | Potency [16] | Potency [6] | Potency [7] | Potency [8] | outcome [9] | Potency [10] | outcome [11] | Potency [18] | outcome [17]

CCOC(=O)[C@H](CCc1ccccc1)N[C@@H](C)C(=O)N1C(=O)N(C)C[C@H]1C(=O)O
inactive: Potency [1] | outcome [2] | outcome [3] | Potency [16] | Potency [6] | Potency [7] | Potency [8] | outcome [9] | Potency [10] | outcome [11]

CCC(CC)CO
inactive: Potency [1] | outcome [2] | outcome [3] | Potency [16] | Potency [6] | Potency [7] | Potency [8] | outcome [9] | Potency [10] | outcome [11]

CC1=CCC(C(C)C)=CC1
inactive: Potency [1] | outcome [2] | outcome [3] | Potency [16] | Potency [6] | Potency [7] | Potency [8] | outcome [9] | Potency [10] | outcome [11]

CC(=O)N[C@@H](CCC(=O)O)C(=O)O
inactive: Potency [1] | outcome [2] | outcome [3] | Potency [16] | Potency [6] | Potency [7] | Potency [8] | outcome [9] | Potency [10] | outcome [11] | Potency [18] | outcome [17]

COP(=O)(OC)OC(c1ccc(Cl)cc1)P(=O)(OC)OC (stereo not given)
inactive: Potency [1] | outcome [2] | outcome [3] | Potency [16] | Potency [6] | Potency [7] | Potency [8] | outcome [9] | Potency [10] | outcome [17]

CC(C)(C)NC(N)=O
inactive: Potency [1] | outcome [2] | outcome [3] | Potency [16] | Potency [6] | Potency [7] | Potency [8] | outcome [9] | Potency [10] | outcome [11] | Potency [18] | outcome [17]

CCCCN
inactive: Potency [1] | outcome [2] | outcome [3] | Potency [16] | Potency [6] | Potency [7] | Potency [8] | outcome [9] | Potency [10] | outcome [11] | Potency [18] | outcome [17]

CN=C(NC#N)Nc1ccc(C2=NNC(=O)CC2C)cc1 (stereo not given)
inactive: Potency [1] | outcome [2] | outcome [3] | Potency [16] | Potency [6] | Potency [7] | Potency [8] | outcome [9] | Potency [10] | outcome [11] | Potency [18] | outcome [17]

CCCCCCOC(=O)CC
inactive: Potency [1] | outcome [2] | outcome [3] | Potency [16] | Potency [6] | Potency [7] | Potency [8] | outcome [9] | Potency [10] | outcome [11] | outcome [17]

CCCCCCCCCCCCCC
inactive: Potency [1] | outcome [2] | outcome [3] | Potency [16] | Potency [6] | Potency [7] | Potency [8] | outcome [9] | Potency [10] | outcome [11] | Potency [18]

CNC(=O)[C@H]1O[C@@H](n2cnc3c(NCc4cc(Cl)ccc4OCc4cc(C)no4)ncnc32)[C@H](O)[C@@H]1N
inactive: Potency [1] | outcome [2] | outcome [3] | Potency [16] | Potency [6] | Potency [7] | Potency [8] | outcome [9] | Potency [10] | outcome [11] | Potency [18] | outcome [17]
